Laboratory results as given in publication PMC5540273 (PLoS ONE, 2017).

Experiments:
Settings in all cases: concentration: 1 μM, replicates: in singlicate; n = 1
[1] = system: FGFR1
[2] = system: FGFR2
[3] = system: FGFR3
[4] = system: FGFR4
[5] = system: FGR
[6] = system: FLT1
[7] = system: FLT3-autoinhibited
[8] = system: FLT3
[9] = system: FLT4
[10] = system: FRK
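Note: KINOMEscan kinase panel screen.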

| Structure (SMILES) | %Inh [1] | %Inh [2] | %Inh [3] | %Inh [4] | %Inh [5] | %Inh [6] | %Inh [7] | %Inh [8] | %Inh [9] | %Inh [10] |
| --- | --- | --- | --- | --- | --- | --- | --- | --- | --- | --- |
| COC(=O)Nc1nc2cc(Oc3ccc(NC(=O)Nc4cccc(SC)c4)cc3)ccc2[nH]1.Cl [GW697999] | 11% | 5% | 0% | 0% | 47% | 98.9% | 22% | 99.3% | 86% | 48% |
| Fc1cc(Cl)ccc1Nc1ccnc2cc(-c3ccc(CN4CCSCC4)o3)ccc12 [GW560106] | 47% | 34% | 11% | 19% | 90.8% | 87% | 0% | 72% | 91.6% | 86% |
| Cc1nn2c(=O)cc(N3CCO[C@H](C)C3)nc2n1Cc1cccc(Cl)c1Cl [GSK2373693] | 6% | 12% | 12% | 63% | 6% | 33% | 13% | 0% | 18% | 5% |
| Cc1ccc(Nc2ccnc(Nc3ccc(C)c(F)c3)n2)cc1O.Cl [GW582868] | 1% | 0% | 12% | 5% | 85% | 46% | 0% | 59% | 72% | 92.9% |
| Cl.N#CCc1ccc(Nc2nccc(Nc3ccc(Oc4ccccc4)cc3)n2)cc1 [GW639905] | 11% | 8% | 13% | 0% | 90.2% | 43% | 23% | 94.5% | 12% | 39% |
| Cn1cc(-c2ccc3c(c2)CCN3C(=O)Cc2cc(F)cc(F)c2F)c2c(N)ncnc21 [GSK2634140] | 0% | 0% | 0% | 0% | 48% | 59% | 0% | 31% | 14% | 10% |
| Cc1ccc(-c2ccc3occ(-c4ccc(S(C)=O)cc4)c3c2)nn1 (stereo not shown) | 0% | 2% | 4% | 0% | 15% | 0% | 0% | 0% | 0% | 0% |
| Nc1ncc(-c2ccc3nccc(-c4ccncc4)c3c2)cc1S(=O)(=O)N1CCCCC1 [GSK1693850] | 0% | 84% | 16% | 0% | 23% | 7% | 0% | 2% | 0% | 1% |
| Cn1cc(-c2ccc3c(c2)CCN3C(=O)Cc2cc(F)cc(C(F)(F)F)c2)c2c(N)ncnc21 [GSK2635225] | 26% | 0% | 11% | 33% | 35% | 39% | 13% | 90% | 30% | 18% |
| Cc1cc(-c2ccnc(Nc3cccc(C#N)c3)n2)cc(C)c1O [GSK1440913] | 0% | 54% | 27% | 14% | 37% | 27% | 12% | 48% | 15% | 60% |
| COc1cc(Nc2ccnc3cc(-c4ccncc4)ccc23)cc(OC)c1OC.Cl [GW494610] | 23% | 14% | 15% | 0% | 81% | 21% | 0% | 3% | 0% | 44% |
| Cc1cccc(Nc2nc(N[C@H]3CCCC[C@H]3N)ncc2C(N)=O)c1.Cl [GSK986310] | 24% | 4% | 3% | 15% | 56% | 43% | 1% | 23% | 24% | 19% |
| CN(C)CCOc1ccc(-c2cc(-c3ccc(Cl)c(O)c3)c(-c3ccncc3)[nH]2)cc1.Cl.Cl [SB-684387] | 0% | 1% | 30% | 15% | 73% | 0% | 17% | 0% | 1% | 82% |
| CC(C)NCC(Cc1ccccc1)NC(=O)c1cc(Br)c(-c2ccnc3[nH]ccc23)s1.Cl.Cl (stereo not shown) [GSK1383281] | 86% | 62% | 60% | 64% | 16% | 65% | 0% | 68% | 48% | 0% |
| Nc1ncc(-c2cn[nH]c2)c2scc(-c3ccc4c(c3)CCN4C(=O)Cc3ccccc3)c12 [GSK2593067] | 37% | 31% | 19% | 0% | 80% | 83% | 13% | 98.4% | 43% | 38% |
| CN(C)CCNS(=O)(=O)c1ccc(-c2ccnc3[nH]ccc23)cc1 [GSK977620] | 33% | 9% | 5% | 0% | 4% | 38% | 11% | 65% | 15% | 6% |
